Data as given in PubChem BioAssay (NCATS).
Results filed as inconclusive are left out. Where a call stands in place of a potency, no number is given. Active and inactive are the calls of the source. Unless noted, calls come from the whole dose curve; as a rule, active = well fitted curve in the direction sought with a large enough effect; inconclusive = small, poorly fitted or top-dose-only effect, or another doubt; inactive = no such curve, though single readings can be large; an effect the other way counts as inactive or inconclusive.

How the values were obtained:
[1] = target: Furin (Homo sapiens) (UniProt P09958); assay: Furin counterscreen qHTS for Zika virus inhibitors (AID 1347149); note: potency is the fitted concentration of half-maximal effect; nearly all actives have a fitted effect of over 70% in size
How it was run: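 Fluorogenic cleavage of BOC-RVRR-AMC (2 microM final, Km ~15 µM) was monitored (ex 340, em 450 nm) at 37C after 15 min RT preincubation of 5 nM furin with compounds in HEPES pH 7.0 buffer with CaCl2 and Triton X-100. Percent inhibition was fitted to a 4-parameter Hill curve.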

[2] = test system: Zika virus NS2B-NS3 protease (unlinked complex); assay: Confirmatory screen GU AMC qHTS for Zika virus inhibitors (AID 1347153); note: potency is the fitted concentration of half-maximal effect; nearly all actives have a fitted effect of over 70% in size
How it was run: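 Unlinked enzyme 25 nM, Tris pH 8.0/0.01% Tween 20; cpd 15 min RT, dark; + AMC substrate 10 µM (Km 18.3 µM); 340/450 nm read at t0 and 15 min; % inhibition → 4-param fit.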

[3] = Confirmatory screen GU Rhodamine qHTS for Zika virus inhibitors qHTS (AID 1347157); note: potency is the fitted concentration of half-maximal effect; nearly all actives have a fitted effect of over 70% in size
How it was run: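 Noncovalent NS2B hydrophilic domain/NS3 protease complex (25 nM final) in 10 mM Tris-HCl pH 8.0, 0.01% Tween 20, preincubated 15 min with compounds (up to 114 microM), then 1.5 microM Rhodamine110 substrate. Fluorescence change over 15 min fitted to 4-parameter Hill.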

[4] = Confirmatory screen NINDS Rhodamine qHTS for Zika virus inhibitors (AID 1347161); note: potency is the fitted concentration of half-maximal effect; nearly all actives have a fitted effect of over 60% in size
How it was run: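 Enzyme (25 nM, linked NS2B-NS3) was preincubated 15 min with compound in 10 mM Tris-HCl pH 8.0, 0.01% Tween 20. Rhodamine110 substrate (1.5 microM) was then added and fluorescence read at start and after 15 min.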

[5] = test system: Zika virus NS2B-NS3 protease (linked construct); assay: 384 well plate NINDS Rhodamine confirmatory qHTS for Zika virus inhibitors (AID 1347164);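 note: fluorescence from protease cleavage of Ac-LKRR-rhodamine 110 substrate; potency is the fitted concentration of half-maximal effect; nearly all actives have a fitted effect of over 65% in size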
How it was run: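 Fluorescence at 485/538 nm was measured 25 minutes after adding 10 microM Ac-LKRR-Rd substrate, in the dark at room temperature. The protease (5, 30 or 60 nM final) had been preincubated ~15 minutes with compound; aprotinin as control.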

[6] = Vero cells viability qHTS for Zika virus inhibitors (AID 1347167)
How it was run: (§1)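 Cells seeded at 2.5 x 10^5 cells/mL in DMEM with 4% FBS and attached overnight at 37 degrees C, then exposed to compound for 24 to 48 hours. Viability read as ATP content by CellTiter Glo luminescence.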

[7] = HepG2 cells viability qHTS for Zika virus inhibitors (AID 1347168)
How it was run: as §1

[8] = Tertiary RLuc qRT-PCR qHTS assay for Zika virus inhibitors (AID 1347169); note: potency is the fitted concentration of half-maximal effect; nearly all actives have a fitted effect of over 55% in size
How it was run: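 Orthogonal cell-based readout: luminescence measured 1-1.5 hrs after adding live-cell Renilla substrate to Vero cells that had been infected with ZIKV-RLuc (MOI 1-2) post-compound, incubated 48-72 hrs at 37 degrees C.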

[9] = target: Calcium and integrin-binding protein 1 (Homo sapiens) (UniProt Q99828); assay: Confirmatory qHTS for Identification of Calcium Integrin Binding Protein 1 (CIB1) Competitor (AID 1508617); note: nearly all actives have a fitted effect of over 65% in size
How it was run: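 Binding competition between test compounds and fluorescent alphaIIb peptide for 1 uM CIB1-GST is monitored by FP at 480/540 nm. Final compound range is up to 114 uM; unlabeled peptide serves as reference competitor.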

[10] = target: 3',5'-cyclic-AMP phosphodiesterase 4B (Homo sapiens) (UniProt Q07343); assay: qHTS Assay for Inhibitors of PDE-IV (AID 607; active = well fitted activation curve with a large enough effect in the main read-out, with a control signal flat, not every such curve was filed as active)
How it was run: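 Live HEK293 cells with a modified cyclic nucleotide-gated (CNG) channel report intracellular cAMP via membrane-potential dye fluorescence (ex 535/em 590 nm). Endogenous PDE-IV was targeted. Compounds were tested at up to 22.9 uM final; RO 20-1724 100 uM served as control.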

[11] = NCATS anti-infectives library activity on HEK293 viability as a counter-qHTS vs the C. elegans viability qHTS (AID 1745854);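 note: HEK293 cells exposed to compounds for 24 hr before the viability read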
How it was run: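 Compounds were acoustically plated (several concentrations, 1:5, final up to 41.7 uM), then 1500 HEK293 cells added per well and incubated 24 hr at 37C, 5% CO2. CellTiter-Glo was added and luminescence read after 10 min.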

[12] = NCATS anti-infectives library activity on the primary C. elegans qHTS viability assay (AID 1745855; calls by dose curve)
How it was run: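 Viability read-out is GFP fluorescence of PE254-GFP-FLuc C. elegans, measured by laser cytometry (488 nm) at day 0, 3 and 7. Ten L1 worms per well were incubated 7 days at 21 °C with compounds and bacterial capsules in S medium.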

[13] = test system: ATS189; assay: qHTS profiling for inhibitors of Plasmodium falciparum proliferation (AID 504749); note: potency is the fitted concentration of half-maximal effect; nearly all actives have a fitted effect of over 60% in size; conditions: P. falciparum in erythrocytes, SYBR Green DNA, 72 h; series mostly up to 28.7 µM
How it was run: (§2)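 P. falciparum-infected erythrocytes (0.3% parasitemia, 2.5% hematocrit) incubated with compound 72 h at 37 C, 5% CO2. Parasite DNA detected by SYBR Green after lysis, overnight at room temperature; normalised to 0.29 uM artemisinin and DMSO.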

[14] = test system: CP291; assay: as above; conditions: P. falciparum in erythrocytes, SYBR Green DNA, 72 h; series mostly up to 28.7 µM
How it was run: as §2

[15] = test system: DIV14; assay: as above; conditions: P. falciparum in erythrocytes, SYBR Green DNA, 72 h; series mostly up to 28.7 µM
How it was run: as §2

[16] = test system: DIV17; assay: as above; conditions: P. falciparum in erythrocytes, SYBR Green DNA, 72 h; series mostly up to 28.7 µM
How it was run: as §2

[17] = test system: GB4; assay: as above; conditions: P. falciparum in erythrocytes, SYBR Green DNA, 72 h; series mostly up to 28.7 µM
How it was run: as §2

[18] = target: Rap guanine nucleotide exchange factor 3 (Homo sapiens) (UniProt O95398); assay: Confirmatory qHTS for agonist of cAMP-regulated guanine nucleotide exchange factor 3 (EPAC1) (AID 1645881);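 note: EPAC1 catalysed release of BODIPY-GDP from Rap1B seen as fluorescence loss; nearly all actives have a fitted effect of over 75% in size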
[19] = target: Rap guanine nucleotide exchange factor 4 (Homo sapiens) (UniProt Q8WZA2); assay: Confirmatory qHTS for agonist of cAMP-regulated guanine nucleotide exchange factor 4 (EPAC2) (AID 1645884);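 note: nucleotide exchange releases bodipy-GDP from Rap1 and this lowers its fluorescence; nearly all actives have a fitted effect of over 65% in size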
[20] = Counterscreen qHTS for small molecule stabilizers of the endoplasmic reticulum resident proteome: GLuc-NoTag assay (AID 1508627);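 note: SH-SY5Y cells given compound then 100 nM thapsigargin to empty ER calcium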
How it was run: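 SH-SY5Y cells stably expressing constitutively secreted GLuc without SERCaMP tag, exposed to compound for 19 hr, then to 100 nM thapsigargin for 4 hr at 37C. Medium luciferase was read by coelenterazine luminescence without lysis.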

Chain of Rap guanine nucleotide exchange factor 4 (Homo sapiens) (Q8WZA2 whole entry, looked up): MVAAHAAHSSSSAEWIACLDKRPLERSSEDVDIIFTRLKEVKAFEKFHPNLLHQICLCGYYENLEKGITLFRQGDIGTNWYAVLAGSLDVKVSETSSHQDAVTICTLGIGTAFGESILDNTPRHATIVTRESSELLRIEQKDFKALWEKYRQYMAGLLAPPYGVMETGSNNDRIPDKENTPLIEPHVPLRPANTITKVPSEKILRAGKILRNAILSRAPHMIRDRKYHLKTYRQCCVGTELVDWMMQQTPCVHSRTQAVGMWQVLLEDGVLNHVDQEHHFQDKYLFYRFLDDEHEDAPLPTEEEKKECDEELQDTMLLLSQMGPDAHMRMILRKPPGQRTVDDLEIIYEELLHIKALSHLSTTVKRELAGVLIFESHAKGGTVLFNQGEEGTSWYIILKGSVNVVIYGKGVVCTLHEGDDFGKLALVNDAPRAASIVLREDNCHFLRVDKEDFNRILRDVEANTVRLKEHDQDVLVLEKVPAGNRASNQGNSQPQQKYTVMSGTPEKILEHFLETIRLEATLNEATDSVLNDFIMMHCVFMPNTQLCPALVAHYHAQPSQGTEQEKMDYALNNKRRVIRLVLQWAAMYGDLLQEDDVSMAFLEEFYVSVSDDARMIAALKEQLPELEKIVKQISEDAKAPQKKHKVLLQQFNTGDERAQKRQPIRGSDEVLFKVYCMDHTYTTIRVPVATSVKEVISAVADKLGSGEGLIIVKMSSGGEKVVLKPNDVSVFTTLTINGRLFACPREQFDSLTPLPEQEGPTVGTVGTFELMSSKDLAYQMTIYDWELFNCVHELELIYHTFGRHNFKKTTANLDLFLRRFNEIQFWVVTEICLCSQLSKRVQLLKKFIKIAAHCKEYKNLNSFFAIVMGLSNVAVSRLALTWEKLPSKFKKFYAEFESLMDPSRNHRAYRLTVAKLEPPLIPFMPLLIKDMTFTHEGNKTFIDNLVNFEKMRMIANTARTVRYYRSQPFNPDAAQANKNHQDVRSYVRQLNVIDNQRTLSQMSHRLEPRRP
Chain of Rap guanine nucleotide exchange factor 3 (Homo sapiens) (O95398 whole entry, looked up): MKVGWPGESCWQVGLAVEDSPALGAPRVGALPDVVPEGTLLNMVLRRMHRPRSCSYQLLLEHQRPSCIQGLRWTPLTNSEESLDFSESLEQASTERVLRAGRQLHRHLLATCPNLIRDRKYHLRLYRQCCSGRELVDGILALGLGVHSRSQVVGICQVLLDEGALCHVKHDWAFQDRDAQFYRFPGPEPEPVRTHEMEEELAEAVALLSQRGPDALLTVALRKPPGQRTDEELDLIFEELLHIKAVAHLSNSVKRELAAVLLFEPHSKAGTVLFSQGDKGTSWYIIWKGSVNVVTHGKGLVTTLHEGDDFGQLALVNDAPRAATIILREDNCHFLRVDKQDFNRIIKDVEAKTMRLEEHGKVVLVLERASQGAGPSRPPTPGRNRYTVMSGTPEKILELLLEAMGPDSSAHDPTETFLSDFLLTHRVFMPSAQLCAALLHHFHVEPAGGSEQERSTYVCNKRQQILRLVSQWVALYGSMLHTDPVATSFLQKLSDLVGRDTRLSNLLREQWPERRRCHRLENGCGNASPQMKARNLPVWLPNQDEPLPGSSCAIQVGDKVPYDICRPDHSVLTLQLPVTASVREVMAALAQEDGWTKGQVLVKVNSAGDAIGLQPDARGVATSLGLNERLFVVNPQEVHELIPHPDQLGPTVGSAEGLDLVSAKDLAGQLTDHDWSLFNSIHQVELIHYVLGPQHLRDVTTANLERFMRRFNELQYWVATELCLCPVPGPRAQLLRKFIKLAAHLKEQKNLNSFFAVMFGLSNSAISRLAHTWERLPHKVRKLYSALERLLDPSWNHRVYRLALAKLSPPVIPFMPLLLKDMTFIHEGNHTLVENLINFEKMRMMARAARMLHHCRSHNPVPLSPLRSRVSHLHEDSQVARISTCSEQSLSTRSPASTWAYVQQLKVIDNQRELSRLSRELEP
Chain of Calcium and integrin-binding protein 1 (Homo sapiens) (Q99828 whole entry, looked up): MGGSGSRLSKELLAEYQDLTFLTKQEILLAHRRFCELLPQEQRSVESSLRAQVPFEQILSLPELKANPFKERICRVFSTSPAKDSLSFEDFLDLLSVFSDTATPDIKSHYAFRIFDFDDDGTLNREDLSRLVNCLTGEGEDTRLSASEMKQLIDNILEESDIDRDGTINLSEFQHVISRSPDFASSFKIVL
Chain of 3',5'-cyclic-AMP phosphodiesterase 4B (Homo sapiens) (Q07343 whole entry, looked up): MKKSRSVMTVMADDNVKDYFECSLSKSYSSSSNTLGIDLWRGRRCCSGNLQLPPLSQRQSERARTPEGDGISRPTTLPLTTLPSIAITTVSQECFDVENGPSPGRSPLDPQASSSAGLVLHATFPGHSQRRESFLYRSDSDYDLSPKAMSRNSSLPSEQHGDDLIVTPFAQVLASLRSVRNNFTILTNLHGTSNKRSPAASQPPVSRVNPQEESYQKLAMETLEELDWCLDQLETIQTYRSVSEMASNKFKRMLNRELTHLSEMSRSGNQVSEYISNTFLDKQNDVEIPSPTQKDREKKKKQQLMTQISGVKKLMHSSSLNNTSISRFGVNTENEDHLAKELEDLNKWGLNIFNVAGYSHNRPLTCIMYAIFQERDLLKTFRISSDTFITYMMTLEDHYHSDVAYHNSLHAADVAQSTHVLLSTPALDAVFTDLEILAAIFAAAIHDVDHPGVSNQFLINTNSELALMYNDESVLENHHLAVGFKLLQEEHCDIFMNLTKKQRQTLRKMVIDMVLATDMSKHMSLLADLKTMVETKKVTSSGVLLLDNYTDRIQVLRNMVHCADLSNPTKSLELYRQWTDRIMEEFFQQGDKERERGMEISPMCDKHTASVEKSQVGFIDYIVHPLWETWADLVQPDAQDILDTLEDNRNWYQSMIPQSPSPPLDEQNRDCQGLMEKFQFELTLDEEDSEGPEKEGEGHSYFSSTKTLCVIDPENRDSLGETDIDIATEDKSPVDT
Chain of Furin (Homo sapiens) (P09958 whole entry, looked up): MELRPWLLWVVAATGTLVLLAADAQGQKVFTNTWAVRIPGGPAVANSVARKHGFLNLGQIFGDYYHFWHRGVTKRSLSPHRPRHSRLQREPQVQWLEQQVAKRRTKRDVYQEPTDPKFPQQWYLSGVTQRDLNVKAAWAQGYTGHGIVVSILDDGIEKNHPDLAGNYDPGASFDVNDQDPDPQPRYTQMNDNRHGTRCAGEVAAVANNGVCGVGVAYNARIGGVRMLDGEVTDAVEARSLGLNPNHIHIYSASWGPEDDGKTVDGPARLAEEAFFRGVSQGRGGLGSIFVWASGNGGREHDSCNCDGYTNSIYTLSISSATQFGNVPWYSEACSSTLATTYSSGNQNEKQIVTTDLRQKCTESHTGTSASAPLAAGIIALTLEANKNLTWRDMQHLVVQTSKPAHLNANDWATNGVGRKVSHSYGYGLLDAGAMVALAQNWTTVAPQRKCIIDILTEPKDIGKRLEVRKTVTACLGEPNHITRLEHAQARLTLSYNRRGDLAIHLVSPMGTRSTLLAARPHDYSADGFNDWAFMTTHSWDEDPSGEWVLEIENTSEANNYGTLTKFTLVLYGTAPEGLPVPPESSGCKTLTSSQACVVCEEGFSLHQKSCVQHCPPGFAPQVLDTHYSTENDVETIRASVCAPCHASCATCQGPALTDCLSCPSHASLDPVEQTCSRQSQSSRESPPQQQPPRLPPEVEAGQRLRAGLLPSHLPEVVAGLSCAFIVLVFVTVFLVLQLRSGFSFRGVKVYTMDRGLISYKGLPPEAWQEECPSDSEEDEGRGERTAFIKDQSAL

Structure (SMILES): O=C(O)c1ccc(O)c2ncc(N3CCCN(CCc4cccc5ccccc45)CC3)cc12
- Potency [1]: 49.4 µM (active)
- Potency [2]: 49.4 µM (active)
- Potency [3]: 13.9 µM (active)
- Potency [4]: 13.9 µM (active)
- Potency [5]: 3.55 µM (active)
- Potency [6]: inactive
- Potency [7]: inactive
- Potency [8]: 6.58 µM (active)

Structure (SMILES): CN(C)CCCCCCNC(=O)c1cccc(-c2cc(O)c3ncccc3c2)c1
- outcome [9]: inactive

Structure (SMILES): COc1cc(/C=C(\C#N)C(N)=O)cc(CSc2nc3ccccc3s2)c1O
- Potency [10]: inactive

Structure (SMILES): Cc1nc2c(O)cccc2c(=O)[nH]1
- outcome [11]: inactive
- Potency [12]: inactive

Structure (SMILES): CN1CCN(CCC=C2c3ccccc3Sc3ccc(S(=O)(=O)N(C)C)cc32)CC1
- Potency [13]: 8.91 µM (active)
- Potency [14]: 15.1 µM (active)
- Potency [15]: 8.49 µM (active)
- Potency [16]: 9.53 µM (active)
- Potency [17]: 13.5 µM (active)

Structure (SMILES): C#C[C@]1(OC(C)=O)CC[C@H]2[C@@H]3CCC4=CC(=O)CC[C@@H]4[C@H]3CC[C@@]21C
- outcome [18]: inactive
- outcome [19]: inactive

Structure (SMILES): CS(=O)(=O)CCNCc1nc(-c2ccc3ncnc(Nc4ccc(OCc5cccc(F)c5)c(Cl)c4)c3c2)cs1
- Potency [20]: inactive

Structure (SMILES): CCC(=O)O[C@H]1CC[C@H]2[C@@H]3CCc4cc(O)ccc4[C@H]3CC[C@]12C
- outcome [18]: inactive
- outcome [19]: inactive

Structure (SMILES): O=c1[nH]ccc2c(S(=O)(=O)N3CCCNCC3)cccc12
- Potency [20]: inactive
